Source: paper PMC7862700, “An all-to-all approach to the identification of sequence-specific readers for epigenetic DNA modifications on cytosine”

Key:
Experiment in all cases: DAPPL (digital affinity profiling via proximity ligation, sequencing); 10 mM Tris-HCl pH 7.5, 50 mM NaCl, 1 mM DTT, 4% glycerol, room temperature, 30 min; GST-TFs on glutathione beads, 16-mer random dsDNA library, 0.1% formaldehyde crosslink after washing; high values mean tight binding
[1] = target: T1, FEV (Homo sapiens, UniProt Q99581 1-238); details: protein: recombinant; tags: N-terminal GST; dsDNA, one strand shown
T1 sequence: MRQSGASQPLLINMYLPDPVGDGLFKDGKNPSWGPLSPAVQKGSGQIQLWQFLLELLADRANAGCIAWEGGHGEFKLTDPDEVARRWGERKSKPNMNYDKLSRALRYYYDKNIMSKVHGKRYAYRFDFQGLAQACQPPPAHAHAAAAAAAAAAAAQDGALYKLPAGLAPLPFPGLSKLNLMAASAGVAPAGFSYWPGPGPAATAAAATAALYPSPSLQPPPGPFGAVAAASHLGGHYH
In short: (§1)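 A tag-only sample was pooled with DNA-barcoded human transcription factors that had been expressed in yeast as GST fusions and captured on glutathione beads. The pools were incubated for 30 min at room temperature with 200 nmole of a random double-stranded 16-mer DNA library in Tris/NaCl/DTT/glycerol buffer, then washed, crosslinked with 0.1% formaldehyde, proximity-ligated (BsaI/T4 ligase, 1 h, 37 °C), PCR-amplified and sequenced on an Illumina NextSeq500. Binding signal is each hexamer's read frequency for a factor divided by its frequency for the tag-only sample.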

[2] = target: ETV5 (Homo sapiens, UniProt P41161 1-510); details: protein: recombinant; tags: N-terminal GST; dsDNA, one strand shown
In short: as §1

[3] = target: HSF1 (Homo sapiens, UniProt Q00613 1-529); details: protein: recombinant; tags: N-terminal GST; chain copies: 3; dsDNA, one strand shown
In short: as §1

[4] = target: T2, SPIC (Homo sapiens, UniProt Q8N5J4 1-248); details: protein: recombinant; tags: N-terminal GST; dsDNA, one strand shown
T2 sequence: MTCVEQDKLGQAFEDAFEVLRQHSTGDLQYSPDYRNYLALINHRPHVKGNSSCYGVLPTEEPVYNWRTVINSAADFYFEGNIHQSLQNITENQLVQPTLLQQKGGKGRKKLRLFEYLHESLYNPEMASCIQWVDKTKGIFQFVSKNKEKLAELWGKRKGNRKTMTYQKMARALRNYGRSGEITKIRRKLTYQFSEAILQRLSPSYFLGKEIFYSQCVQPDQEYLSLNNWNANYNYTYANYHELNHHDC
In short: as §1

[5] = target: ELF4 (Homo sapiens, UniProt Q99607 1-663); details: protein: recombinant; tags: N-terminal GST; dsDNA, one strand shown
In short: as §1

[6] = target: T3, ELK4 (Homo sapiens, UniProt P28324-2 1-405); details: protein: recombinant; tags: N-terminal GST; dsDNA, one strand shown
T3 sequence: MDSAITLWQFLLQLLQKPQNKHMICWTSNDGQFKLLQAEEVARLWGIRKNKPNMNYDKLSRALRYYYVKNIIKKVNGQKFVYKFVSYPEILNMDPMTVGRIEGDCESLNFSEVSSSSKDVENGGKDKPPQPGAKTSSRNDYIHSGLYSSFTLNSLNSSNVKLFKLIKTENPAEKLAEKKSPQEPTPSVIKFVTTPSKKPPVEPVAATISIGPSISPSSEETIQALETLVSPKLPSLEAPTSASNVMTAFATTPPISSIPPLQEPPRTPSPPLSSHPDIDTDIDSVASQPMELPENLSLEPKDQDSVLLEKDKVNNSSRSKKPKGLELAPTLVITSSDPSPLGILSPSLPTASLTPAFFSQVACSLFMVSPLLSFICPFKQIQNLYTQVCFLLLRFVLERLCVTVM
In short: as §1

[7] = target: T4, ETV2 (Homo sapiens, UniProt O00321 1-342); details: protein: recombinant; tags: N-terminal GST; dsDNA, one strand shown
T4 sequence: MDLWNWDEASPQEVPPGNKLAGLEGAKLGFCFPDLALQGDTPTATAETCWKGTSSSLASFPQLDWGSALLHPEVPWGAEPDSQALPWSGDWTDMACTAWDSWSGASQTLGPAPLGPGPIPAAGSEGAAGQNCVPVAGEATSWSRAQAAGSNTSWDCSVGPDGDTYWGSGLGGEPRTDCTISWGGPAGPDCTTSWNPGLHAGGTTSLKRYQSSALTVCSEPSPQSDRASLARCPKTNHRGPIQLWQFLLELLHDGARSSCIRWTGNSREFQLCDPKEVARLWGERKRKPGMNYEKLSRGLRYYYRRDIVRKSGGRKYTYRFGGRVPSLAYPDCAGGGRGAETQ
In short: as §1

[8] = target: T5, ELF3 (Homo sapiens, UniProt P78545 1-371); details: protein: recombinant; tags: N-terminal GST; dsDNA, one strand shown
T5 sequence: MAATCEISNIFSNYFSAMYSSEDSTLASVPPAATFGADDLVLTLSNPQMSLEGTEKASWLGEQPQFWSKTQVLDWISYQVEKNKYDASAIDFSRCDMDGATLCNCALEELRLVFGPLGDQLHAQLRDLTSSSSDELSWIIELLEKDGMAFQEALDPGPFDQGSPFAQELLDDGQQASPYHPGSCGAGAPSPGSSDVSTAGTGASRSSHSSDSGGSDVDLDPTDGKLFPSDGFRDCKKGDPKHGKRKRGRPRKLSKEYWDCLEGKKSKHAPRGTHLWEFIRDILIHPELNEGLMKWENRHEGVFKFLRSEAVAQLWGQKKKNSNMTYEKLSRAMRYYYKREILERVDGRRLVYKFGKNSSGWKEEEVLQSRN
In short: as §1

[9] = target: ETV1 (Homo sapiens, UniProt P50549 1-477); details: protein: recombinant; tags: N-terminal GST; dsDNA, one strand shown
In short: as §1

Sequence of ELF4 (Q99607 whole entry): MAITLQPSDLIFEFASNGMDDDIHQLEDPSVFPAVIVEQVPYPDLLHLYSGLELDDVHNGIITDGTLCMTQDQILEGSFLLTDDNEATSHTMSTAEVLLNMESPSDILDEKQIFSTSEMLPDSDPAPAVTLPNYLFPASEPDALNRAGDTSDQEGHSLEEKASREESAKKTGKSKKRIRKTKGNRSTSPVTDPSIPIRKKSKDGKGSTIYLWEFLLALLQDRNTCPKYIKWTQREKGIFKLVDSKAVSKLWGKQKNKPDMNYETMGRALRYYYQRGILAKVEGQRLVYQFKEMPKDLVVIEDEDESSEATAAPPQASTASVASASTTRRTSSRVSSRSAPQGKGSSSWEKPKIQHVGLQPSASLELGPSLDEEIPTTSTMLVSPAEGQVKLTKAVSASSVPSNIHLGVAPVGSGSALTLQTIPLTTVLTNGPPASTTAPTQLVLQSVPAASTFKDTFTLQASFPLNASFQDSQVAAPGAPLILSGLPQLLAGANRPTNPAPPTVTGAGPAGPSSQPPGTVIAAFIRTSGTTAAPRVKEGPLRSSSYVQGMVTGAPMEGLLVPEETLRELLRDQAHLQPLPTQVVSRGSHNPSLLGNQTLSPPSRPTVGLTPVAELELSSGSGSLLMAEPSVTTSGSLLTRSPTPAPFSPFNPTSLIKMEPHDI
Sequence of HSF1 (Q00613 whole entry): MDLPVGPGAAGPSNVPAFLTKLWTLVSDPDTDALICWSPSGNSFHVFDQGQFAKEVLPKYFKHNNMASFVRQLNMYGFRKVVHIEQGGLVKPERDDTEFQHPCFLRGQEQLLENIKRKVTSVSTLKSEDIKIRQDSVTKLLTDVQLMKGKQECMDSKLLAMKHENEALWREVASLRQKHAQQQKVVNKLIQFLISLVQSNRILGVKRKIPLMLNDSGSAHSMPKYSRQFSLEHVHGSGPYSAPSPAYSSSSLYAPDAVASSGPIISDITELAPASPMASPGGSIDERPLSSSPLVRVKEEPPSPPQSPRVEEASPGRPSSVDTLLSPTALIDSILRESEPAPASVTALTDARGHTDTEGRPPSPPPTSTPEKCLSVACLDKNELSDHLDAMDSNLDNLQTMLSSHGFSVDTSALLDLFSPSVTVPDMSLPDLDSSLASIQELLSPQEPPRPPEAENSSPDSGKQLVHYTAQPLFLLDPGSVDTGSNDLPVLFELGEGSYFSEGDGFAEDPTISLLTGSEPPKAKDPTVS
Sequence of ETV5 (P41161 whole entry): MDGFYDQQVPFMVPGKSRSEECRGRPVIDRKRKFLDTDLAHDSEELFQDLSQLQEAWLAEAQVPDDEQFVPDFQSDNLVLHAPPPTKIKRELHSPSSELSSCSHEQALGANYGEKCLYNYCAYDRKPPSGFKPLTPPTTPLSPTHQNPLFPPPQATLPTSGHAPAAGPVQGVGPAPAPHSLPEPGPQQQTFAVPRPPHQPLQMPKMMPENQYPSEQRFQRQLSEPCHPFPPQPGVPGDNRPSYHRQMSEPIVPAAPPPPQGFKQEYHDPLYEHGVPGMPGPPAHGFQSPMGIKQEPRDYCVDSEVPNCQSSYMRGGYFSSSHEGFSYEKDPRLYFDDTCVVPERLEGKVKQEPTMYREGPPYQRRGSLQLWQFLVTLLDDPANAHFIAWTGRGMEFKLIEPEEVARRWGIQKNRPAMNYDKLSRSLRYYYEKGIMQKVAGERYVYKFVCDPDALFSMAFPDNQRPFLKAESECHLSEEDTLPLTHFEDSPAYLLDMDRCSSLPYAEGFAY
Sequence of ETV1 (P50549 whole entry): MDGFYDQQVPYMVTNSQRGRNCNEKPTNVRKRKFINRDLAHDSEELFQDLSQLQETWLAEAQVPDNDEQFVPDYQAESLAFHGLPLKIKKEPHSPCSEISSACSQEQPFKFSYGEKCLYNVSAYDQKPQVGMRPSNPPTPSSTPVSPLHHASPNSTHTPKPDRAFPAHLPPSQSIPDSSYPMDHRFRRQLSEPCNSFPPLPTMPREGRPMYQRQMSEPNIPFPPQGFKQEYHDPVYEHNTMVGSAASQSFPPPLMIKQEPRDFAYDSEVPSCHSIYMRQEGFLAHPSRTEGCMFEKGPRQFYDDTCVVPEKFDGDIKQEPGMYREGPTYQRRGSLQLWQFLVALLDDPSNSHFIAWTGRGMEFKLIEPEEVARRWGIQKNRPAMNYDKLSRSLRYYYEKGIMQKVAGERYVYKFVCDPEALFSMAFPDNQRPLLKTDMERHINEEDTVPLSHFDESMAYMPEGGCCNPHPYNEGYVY

Q: AAGGAA was tested. Which binding signal [1] did it give?
A: 1.19 fold enrichment (6-mer frequency, TF over GST control)

Q: What about the binding signal [2] of the same sequence?
A: 1.35 fold enrichment (6-mer frequency, TF over GST control)

Q: And the binding signal [3]?
A: 1.17 fold enrichment (6-mer frequency, TF over GST control)

Q: What about the binding signal [4] of the same sequence?
A: 1.36 fold enrichment (6-mer frequency, TF over GST control)

Q: What about the binding signal [5] of the same sequence?
A: 1.25 fold enrichment (6-mer frequency, TF over GST control)

Q: And the binding signal [6]?
A: 1.12 fold enrichment (6-mer frequency, TF over GST control)

Q: And the binding signal [7]?
A: 1.31 fold enrichment (6-mer frequency, TF over GST control)

Q: What about the binding signal [8] of the same sequence?
A: 1.66 fold enrichment (6-mer frequency, TF over GST control)

Q: And the binding signal [9]?
A: 1.24 fold enrichment (6-mer frequency, TF over GST control)
